Several values for one entry are separate records, joined by “and”; a condition that tells them apart may be missing. Equal values may be shown once. Where a name gives a salt, the structure may show the parent alone.
Assays:
Experiment in all cases: cell viability relative to vehicle control; higher = less cytotoxic
Settings in all cases: 10 µM
K562 = tested on: K562
In short: (§1)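 Four leukaemia lines, as CRISPR-edited mutant clones and isogenic wild-type clones, were tested against Selleck bioactive, kinase and epigenetic probe libraries after removal of identity-inconsistent compounds. Cells were exposed to a single 10 µM dose for 48 h, and CellTiter-Glo luminescence was then read. Viability was calculated relative to the on-plate vehicle control.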

MARIMO = tested on: MARIMO
In short: as §1

MOLM14 = tested on: MOLM14
In short: as §1

OCI-AML2 = tested on: OCI-AML2
In short: as §1

SMILES	cell viability (K562; SRSF2 genotype: SRSF2 P95H/wt)	cell viability (K562; SRSF2 genotype: SRSF2 wt/wt)	cell viability (MARIMO; SRSF2 genotype: SRSF2 P95H/wt)	cell viability (MARIMO; SRSF2 genotype: SRSF2 wt/wt)	cell viability (MOLM14; SRSF2 genotype: SRSF2 P95H/wt)	cell viability (MOLM14; SRSF2 genotype: SRSF2 wt/wt)	cell viability (OCI-AML2; SRSF2 genotype: P95H/wt)	cell viability (OCI-AML2; SRSF2 genotype: wt/wt)
c1csc(-c2ccc(-c3cccs3)s2)c1 [2,2':5',2''-Terthiophene]	95.8% and 89.3%	97.1%	88.1%	100%	91.7%	98.7%	84.6%	85.4%
C=CC[C@]1(O)CC[C@H]2[C@@H]3CCC4=CC(=O)CCC4=C3C=C[C@@]21C [Altrenogest]	92.6% and 98.1%	97.5%	99.9%	102%	99.8%	107%	109%	96.9%
c1c2c(cc3c1OCO3)-c1cc3ccc4c(c3c[n+]1CC2)OCO4 [Coptisine chloride]	83.7% and 89.7%	84.2%	95.4%	99.8%	96.2%	94.3%	84.5%	91.7%
COc1ccc(N(C(=O)Oc2c(C)cccc2C)c2ccnc(Nc3ccc(N4CCN(C)CC4)cc3)n2)c(OC)c1	7.22% and 20.7%	6.62%	72.3%	58.7%	38.8%	35.4%	23.5%	28.6%
O=[N+]([O-])c1ncc[nH]1 [Azomycin (2-Nitroimidazole)]	102% and 103%	101%	101%	101%	95.3%	100%	97.8%	96.8%
Fc1cc(F)c2c(c1)[C@H]1C=CC[C@H]1C(c1cccnc1)N2 (stereo not given in full) [Golgicide A]	25.9% and 36.2%	32.3%	14.1%	27.5%	46.3%	68.2%	12.2%	22.5%
CNCC(=O)c1ccc(O)c(O)c1 [Adrenalone HCl]	97.4% and 92.4%	98.3%	91.8%	92.3%	88.6%	94%	90.5%	97.5%
C[C@]12CC[C@H]3[C@@H](CCC4=CC(=O)C=C[C@@]43C)[C@@H]1CC[C@@H]2O [Boldenone]	99.7% and 103%	110%	101%	104%	105%	110%	113%	111%
CC1C(=O)OC2C(O)C34C5OC(=O)C3(OC3OC(=O)C(O)C34C(C(C)(C)C)C5O)C12O (stereo not given) [Ginkgolide C]	98.9% and 97.9%	94.4%	93.5%	97.6%	103%	103%	102%	105%
CC[C@H]1[C@@H]2C[C@H]3[C@@H]4N(C)c5ccccc5[C@]45C[C@@H]([C@@H]2[C@H]5O)N3[C@@H]1O [Ajmaline]	95.7% and 94%	98.5%	90.6%	96.2%	94.6%	98.4%	93.9%	97.9%
